Structures can show the parent of a compound that is named as a salt.
Experiments:
Test in all cases: Euclidean distance of Cell Painting phenotypic profile (signed KS, 77 features) to DMSO centroid (dimensionless distance); 5 or 10 uM (library dependent); higher = stronger phenotypic change vs DMSO (phenoactivity)
Conditions in all cases: 48 h
786-O = tested on: 786-O
Procedure, shortened: (§1)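 At 10 or 5 uM, as set by the library, and 0.1% DMSO final, compounds were applied for 48 h to five cancer lines and one healthy fibroblast line. Stained cells were imaged confocally at 20X in 9 fields per well, and Harmony extracted 77 features scored as signed Kolmogorov-Smirnov statistics against vehicle wells on the same plate. Profiles underwent plate-position correction, correlation weighting and replicate averaging at the top dose. Phenoactivity is the Euclidean distance from each such profile to the median vehicle profile.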

A549 = tested on: A549
Procedure, shortened: as §1

DU145 = tested on: DU145
Procedure, shortened: as §1

FB = tested on: FB
Procedure, shortened: as §1

HEPG2 = tested on: HEPG2
Procedure, shortened: as §1

OVCAR4 = tested on: OVCAR4
Procedure, shortened: as §1

Compound | Euclidean distance (786-O) | Euclidean distance (A549) | Euclidean distance (DU145) | Euclidean distance (FB) | Euclidean distance (HEPG2) | Euclidean distance (OVCAR4)
CC(=O)[C@]1(O)Cc2c(O)c3c(c(O)c2[C@@H](O[C@H]2C[C@H](N)[C@H](O)[C@H](C)O2)C1)C(=O)c1ccccc1C3=O [Idarubicin HCl] | 5.7 | 4.85 | 4.5 | 4.44 | 5.24 | 6.18
CCOCc1nc2c(N)nc3ccccc3c2n1CC(C)(C)O [Resiquimod] | 1.35 | 1.05 | 1.47 | 0.954 | 0.587 | 1.19
COc1cc(OC)c(NC(=O)Nc2cc(C)on2)cc1Cl | 0.922 | 0.813 | 1.16 | 0.91 | 0.834 | 1.52
CN1CCN2c3ccccc3Cc3ccccc3C2C1 (stereo not given) [Mianserin HCl] | 2.29 | 2.41 | 0.876 | 2.86 | 1.34 | 2.29
O=C(O[C@H]1CN2CCC1CC2)N1CCc2ccccc2[C@@H]1c1ccccc1 [Solifenacin succinate] | 1.31 | 1.56 | 1.17 | 2.68 | 2.17 | 1.98
Cc1c(C(=O)NN2CCCCC2)nn(-c2ccc(Cl)cc2Cl)c1-c1ccc(Cl)cc1 [Rimonabant] | 1.92 | 1.17 | 1.04 | 0.895 | 0.664 | 1.22
CCC[C@@H]1C[C@@H](C(=O)N[C@@H]([C@H]2O[C@H](SC)[C@H](OP(=O)(O)O)[C@@H](O)[C@H]2O)[C@H](C)Cl)N(C)C1 [Clindamycin Phosphate] | 1.64 | 0.653 | 0.924 | 0.907 | 0.808 | 1.38
C[C@H](NC(=O)Cc1cc(F)cc(F)c1)C(=O)N[C@@H]1C(=O)N(C)c2ccccc2-c2ccccc21 | 0.725 | 1.36 | 1.17 | 1.09 | 0.895 | 0.686
CC(=C(CCOC(=O)C(C)C)SSC(CCOC(=O)C(C)C)=C(C)N(C=O)Cc1cnc(C)nc1N)N(C=O)Cc1cnc(C)nc1N (stereo in doubt) [Sulbutiamine] | 1.35 | 0.871 | 0.854 | 1.12 | 0.637 | 1.49
NS(=O)(=O)c1cc(Cl)c(Cl)c(S(N)(=O)=O)c1 [Dichlorphenamide] | 0.93 | 0.762 | 0.774 | 0.872 | 0.87 | 1.01
CCCN(CCC)S(=O)(=O)c1ccc(C(=O)O)cc1 [Probenecid] | 1.08 | 0.549 | 1.42 | 0.831 | 0.652 | 1.69
N#CC[C@H](C1CCCC1)n1cc(-c2ncnc3[nH]ccc23)cn1 | 2.03 | 1.27 | 1.36 | 1.23 | 0.819 | 0.709
CCCCCCCCCCCCCCCCOP(=O)([O-])OCC[N+](C)(C)C [Miltefosine] | 1.74 | 1.27 | 1.17 | 1.39 | 1.15 | 1.63
CN1CCN(c2cc3c(cc2F)c(=O)c(C(=O)O)cn3-c2ccc(F)cc2)CC1 [Difloxacin hydrochloride] | 1.51 | 0.685 | 0.906 | 1.1 | 0.824 | 1.17
CCC/C=C1\OC(=O)C2=C1CCC=C2 [Ligustilide] | 0.797 | 0.613 | 0.83 | 1.01 | 0.638 | 1.1
Cc1ccc(C(=O)c2cc(O)c(O)c([N+](=O)[O-])c2)cc1 [Tolcapone] | 0.991 | 1.18 | 1.08 | 0.848 | 0.591 | 1.5
CCCCCOc1ccc(-c2cc(-c3ccc(C(=O)N[C@H]4C[C@@H](O)[C@@H](O)NC(=O)[C@@H]5[C@@H](O)[C@@H](C)CN5C(=O)[C@H]([C@H](O)CC(N)=O)NC(=O)[C@H]([C@H](O)[C@@H](O)c5ccc(O)c(OS(=O)(=O)O)c5)NC(=O)[C@@H]5C[C@@H](O)CN5C(=O)[C@H]([C@@H](C)O)NC4=O)cc3)no2)cc1 [Micafungin Sodium] | 1.25 | 1.24 | 1.1 | 1.25 | 1.15 | 1.27
O=C(O)C1CSCN1 (stereo not given) [Timonacic] | 1.39 | 0.753 | 0.835 | 0.853 | 0.578 | 1.18
CCCc1cc(=O)[nH]c(=S)[nH]1 [Propylthiouracil] | 0.782 | 1.25 | 2.02 | 1.4 | 0.77 | 1.77
O=C(O)CCCC[C@@H]1CCSS1 (racemic) [Thioctic acid] | 1.09 | 0.518 | 1.41 | 0.755 | 0.413 | 0.684
CN[C@H]1CN(c2ccc3c(=O)c(C(=O)O)cn(-c4nccs4)c3n2)C[C@@H]1OC [Voreloxin (SNS-595) hydrochloride] | 3.32 | 3.76 | 2.41 | 3.35 | 2.43 | 3.8
CCNC(=O)[C@@H]1CCCN1C(=O)[C@H](CCCNC(=N)N)NC(=O)[C@H](CC(C)C)NC(=O)[C@@H](CC(C)C)NC(=O)[C@H](Cc1ccc(O)cc1)NC(=O)[C@H](CO)NC(=O)[C@H](Cc1c[nH]c2ccccc12)NC(=O)[C@H](Cc1c[nH]cn1)NC(=O)[C@@H]1CCC(=O)N1 [Leuprolide Acetate] | 0.73 | 0.754 | 0.992 | 0.659 | 0.515 | 0.971
Oc1c(Cl)cc(Cl)c2cccnc12 [Chloroxine] | 2.07 | 2.64 | 1.54 | 1.48 | 2.06 | 2.02

Compound | Euclidean distance (786-O) | Euclidean distance (A549) | Euclidean distance (DU145) | Euclidean distance (FB) | Euclidean distance (HEPG2) | Euclidean distance (OVCAR4)
CCNC(=O)c1[nH]nc(-c2cc(Cl)c(O)cc2O)c1-c1ccc(OC)cc1 | 2.94 | 3.74 | 2.8 | 3.65 | 3.19 | 2.79
COC(=O)C1=C(C)NC(C)=C(C(=O)OC2CCCN(Cc3ccccc3)C2)C1c1cccc([N+](=O)[O-])c1 (stereo not given) [Benidipine HCl] | 1.39 | 0.86 | 0.823 | 0.926 | 0.713 | 1.45
O=C(Nc1ccccc1)c1ccccc1O [Salicylanilide] | 0.807 | 0.631 | 0.393 | 0.532 | 0.798 | 0.892
CO/N=C(\C(=O)N[C@@H]1C(=O)N2C(C(=O)O)=C(COC(C)=O)CS[C@H]12)c1csc(N)n1 [Cefotaxime] | 1.26 | 0.798 | 0.573 | 0.69 | 0.777 | 0.905
CC(C)c1onc(-c2c(Cl)cccc2Cl)c1COc1ccc(/C=C/c2cccc(C(=O)O)c2)c(Cl)c1 | 1.58 | 0.795 | 1.01 | 1.26 | 1.42 | 1.02
COc1ccc(C[C@H](NC(=O)[C@H](C)NC(=O)CN2CCOCC2)C(=O)N[C@@H](Cc2ccccc2)C(=O)[C@@]2(C)CO2)cc1 | 5.28 | 4.5 | 5.11 | 5.13 | 5.18 | 6.2
CCc1c(O)cc(O)c(C(=O)c2ccc(OCCN3CCOCC3)c(OC)c2)c1CC(=O)N(CCOC)CCOC | 2.14 | 3.28 | 2.34 | 3.63 | 2.39 | 3.18
CC(=O)Nc1nc2c(Oc3cc(-c4ccc(C(F)(F)F)cc4)ncn3)cccc2s1 | 0.826 | 0.619 | 0.706 | 0.556 | 0.84 | 0.981
COc1cc(-c2cc(-c3cccc(O)c3)cnc2N)cc(OC)c1OC | 2.06 | 2.24 | 1.46 | 2.23 | 1.93 | 1.77
O=c1ccn([C@@H]2O[C@H](CO)[C@@H](O)[C@H]2O)c(=O)[nH]1 [Uridine] | 1.22 | 0.801 | 0.955 | 0.869 | 1.9 | 0.863
Cc1cc(OCCCS(C)(=O)=O)cc(C)c1-c1cccc(COc2ccc3c(c2)OC[C@H]3CC(=O)O)c1 | 1.05 | 1.02 | 1.26 | 2.38 | 1 | 1.88
COc1cc(Nc2ncc(F)c(Nc3ccc4c(n3)N(COP(=O)(O)O)C(=O)C(C)(C)O4)n2)cc(OC)c1OC [Fostamatinib (R788)] | 2.67 | 4.8 | 3.08 | 3.33 | 2.44 | 3.7
COc1cc([C@@H]2c3cc4c(cc3[C@@H](O[C@@H]3O[C@@H]5CO[C@@H](c6cccs6)O[C@H]5[C@H](O)[C@H]3O)[C@H]3COC(=O)[C@H]23)OCO4)cc(OC)c1O [Teniposide] | 2.74 | 3.77 | 4.38 | 3.23 | 3.39 | 3.66
CC(C)NC(=N)NC(=N)Nc1ccc(Cl)cc1 [Proguanil] | 1.21 | 1.28 | 0.798 | 0.927 | 0.823 | 1.25
O=C(Nc1ccccc1)N1CCN(c2nc(-c3ccccc3)ns2)CC1 | 0.718 | 0.932 | 0.9 | 1.03 | 1.34 | 1.08
CC(C)c1nc(N(C)S(C)(=O)=O)nc(-c2ccc(F)cc2)c1/C=C/[C@@H](O)C[C@@H](O)CC(=O)O [Rosuvastatin Calcium] | 0.535 | 0.682 | 2.17 | 1.71 | 1.03 | 0.889
OCCN1C[C@H](O)[C@@H](O)[C@H](O)[C@H]1CO [Miglitol] | 1.4 | 0.649 | 1.16 | 0.979 | 0.675 | 1.27
Cc1nc(-c2ccc(OCC(C)C)c(C#N)c2)sc1C(=O)O [Febuxostat] | 0.758 | 0.915 | 0.667 | 0.514 | 0.375 | 0.978
O=c1ccn(C2OC(COP(=O)(O)O)C(O)C2O)c(=O)[nH]1 (stereo not given) [Uridine 5'-monophosphate] | 1.18 | 1.21 | 1.33 | 1.3 | 1.01 | 1.23
Nc1ccc(O)c(C(=O)O)c1 [Mesalamine] | 1.49 | 0.636 | 2.08 | 1.06 | 0.538 | 1.24
CC1(C)CCC(c2ccc(Cl)cc2)=C(CN2CCN(c3ccc(C(=O)NS(=O)(=O)c4ccc(N[C@H](CCN5CCOCC5)CSc5ccccc5)c(S(=O)(=O)C(F)(F)F)c4)cc3)CC2)C1 [ABT-263 (Navitoclax)] | 1.75 | 2.22 | 1.24 | 1.16 | 1.25 | 0.98
Oc1ccc(Nc2nc(-c3ccc(Cl)cc3)cs2)cc1 | 1.72 | 2.03 | 1.54 | 2.15 | 2.49 | 1.41

— the supplement of paper PMC10127200
